Each structure is given as a SMILES string. Among all 50,000 compounds or so, about 800 (1.6%) showed an effect of 50% or more. Many of the other results were omitted from the sample, so strong results are more common in it than they were.

The target of the assay is Bcl-2-like protein 10 (Homo sapiens) (UniProt Q9HD36). Description: Phenotype converters, Bcl-B/TR3 peptide binding displacement, primary biochemical FP (AID 1240).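 Note: 0% = Bcl-B with tracer peptide and DMSO and 100% = tracer peptide lacking Bcl-B.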 Conditions: GST-Bcl-B / FITC-TR3 peptide fluorescence polarization; stronger effect = higher value; compound at 3.75 mg/L. A general note: In fluorescence polarisation assays a small probe gives low polarisation when free and higher when bound to something large.
Sequence of Bcl-2-like protein 10 (Homo sapiens) (Q9HD36 whole entry, looked up): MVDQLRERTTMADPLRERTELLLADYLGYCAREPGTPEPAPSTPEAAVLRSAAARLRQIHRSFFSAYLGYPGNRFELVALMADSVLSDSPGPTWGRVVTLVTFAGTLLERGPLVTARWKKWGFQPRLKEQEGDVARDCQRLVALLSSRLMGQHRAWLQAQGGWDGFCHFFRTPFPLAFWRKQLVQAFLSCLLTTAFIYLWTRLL
On to `Cc1cc(C)c2nc3s/c(=C\c4ccc(-c5cc([N+](=O)[O-])c(C)cc5C)o4)c(=O)n3c2c1`, for which the displacement stood at -20.8%.
With `O=C(CSCC(=O)Nc1cccc(C(F)(F)F)c1)Nc1ccccc1` the figure was -10.4%; with `N#C/C(=C/c1ccc(F)cc1)C(=O)Nc1cccc(Br)c1`, -19.5%; with `COc1ccc(Br)cc1C(=O)Nc1cccc(-c2nc3ncccc3o2)c1C`, -3.8%.
With `COc1cc(OC)c(OC)cc1CN1CCN(Cc2cc(OC)c(OC)cc2Br)CC1`, the displacement was 1.2%.
Under `Cc1ccc(NS(=O)(=O)c2cccc([N+](=O)[O-])c2)cc1Cl` stands -0.2%; under `CCOC(=O)C(C)Oc1cc2oc(=O)cc(-c3ccccc3)c2cc1CC` (stereo unspecified), 11%.
For `CC(C)(C)NC(=O)c1cccc(C(=O)Nc2cccc(O)c2)c1`, the displacement came to -3.2%.
For the compound `C=CCN1C(=O)/C(=C/c2cccc(OCc3ccccc3Cl)c2)SC1=S`, the displacement is -4.4%.
Regarding `COc1cccc(-c2nnc(NC(=O)/C=C/c3ccccc3)s2)c1`, the displacement is 51.4%.
In the case of `CCOc1ccc(S(=O)(=O)N(CC(=O)NC)c2ccc(C)cc2)cc1`, the displacement was 1.7%.
As to `Cc1cccc(C=Nc2ccc(O)cc2)c1`, the displacement is -8.4%.
Under `CCOC(=O)c1c(NC(=O)c2cc(OCC)c(OCC)c(OCC)c2)sc(C)c1C` stands -6.2%; under `CCOC(=O)/C=C/C(=O)Nc1sc(C)c(C)c1C(N)=O`, -2%; under `O=[N+]([O-])c1ccccc1N[C@H]1O[C@H](CO)[C@@H](O)[C@@H]1O`, 6%.
Under `COc1ccccc1C1=N/C(=C\c2ccc3c(c2)OCO3)C(=O)O1` stands 111%.
Regarding `COc1cc(/C=C2/C(=O)NC(=O)N(c3cccc(C)c3)C2=O)ccc1OCC(=O)O`, the displacement came out at -14.8%.
As to `Oc1ccccc1C=Nc1ccc2c(c1)ncn2-c1ccccc1`, the displacement was 15.5%.
Regarding `CCCCCC(=O)N1c2ccccc2NC2=C(C(=O)CC(c3ccc(OC)cc3)C2)C1c1ccco1` (stereo unspecified), the displacement stood at -3.9%.
With `C/C(=N/NC(=O)COc1ccc(C)cc1)c1ccc([N+](=O)[O-])cc1` the figure was 1.6%.
In the case of `COC(=O)C1=C(C)N(c2ccc(Cl)cc2)/C(=C\c2ccc(OCC(=O)Nc3ccccc3OC)cc2)C1=O`, the displacement turned out to be 10.4%.
On to `COc1ccc(/C=N/Nc2ncc(Br)cn2)cc1`, for which the displacement stood at -11.3%.
For the compound `CC(C(=O)O)N1C(=O)/C(=C/c2ccc3c(c2)OCO3)SC1=S` (stereo unspecified), the displacement turned out to be 9.1%.
With `C/C(=N/NC(=O)c1cccnc1)c1cc(O)ccc1O` the figure was -12%.
With `Nc1nonc1C(=O)N/N=C/c1cc(Cl)cc(Cl)c1O` the figure was 9%; with `O=C1/C(=C\c2ccc3c(c2)OCO3)SC(=S)N1C1CCS(=O)(=O)C1` (stereo unspecified), 106%.
Under `O=C(Nc1ccc2c(c1O)C(=O)c1ccccc1C2=O)c1ccccc1` stands 12.7%; under `O=C(O)CSCCCN1C(=O)c2cccc3cccc(c23)C1=O`, 8%.
Take `CCOc1ccc(/C=C2\SC(=S)N(CCC(=O)Nc3cccnc3)C2=O)cc1`: the displacement came to 77%.
With `Cc1cccc(-n2c(C)cc(/C=C3/NC(=S)NC3=O)c2C)c1` the figure was -38.6%; with `CCCCNc1ccc2c3c(cc(=O)n2C)-c2ccccc2C(=O)c13`, 129%.
Under `CCOc1ccc(N2COc3ccc4ccccc4c3C2)cc1` stands 9.1%.
For the compound `O=C(c1cccnc1)N(Cc1ccccc1)Cc1ccccc1`, the displacement came out at 6%.
For `CCN(CC)CCCCCCOc1ccc(OC)cc1`, the displacement was found to be 10%.
`CCOc1cc(/C=C2\SC(=Nc3cccc(Cl)c3C)NC2=O)ccc1O`: the displacement was -11.7%.
Under `CC(C)OC(=O)c1ccc(NC(=O)c2cccc(Br)c2)cc1` stands 69.2%; under `CCCCOC(=O)c1cccc(NC(=O)c2ccc(OC)cc2)c1`, -3.1%.
For `COC(=O)c1ccc(NC(=O)CC2Nc3ccccc3NC2=O)cc1` (stereo unspecified), the displacement is 108%.
With `COc1ccc(N2C(=O)C3C(c4ccccc4Cl)OC4(C(=O)c5ccccc5C4=O)C3C2=O)c(OC)c1` (stereo unspecified) the figure was 12.5%; with `COc1ccc(CSCC(=O)O)cc1C(=O)O`, -8.5%; with `S=C1NC(c2ccccc2)=NCN1c1ccccc1`, 1.8%.
With `CC1CCC2(CC1)C(C#N)=C(SCC(N)=O)NC(=O)C2C#N` (stereo unspecified), the displacement amounted to -7.2%.
With `O=C1c2ccccc2C(=O)C1(Nc1ccc(F)cc1)c1ccccc1` the figure was 17.4%; with `COc1ccc(N=C2NC(=O)/C(=C/c3ccc(Cl)cc3)S2)cc1`, 10.7%.
With `N#Cc1c(-c2ccccc2)cc(-c2ccc(Br)cc2)nc1N` the figure was 8.8%; with `Cc1ccc(C(=O)Nc2cc(-c3cccc(C)c3)[nH]n2)cc1`, 6.2%.
With `O=C(/C=C/c1ccco1)Nc1ccc(-c2nc3ncccc3o2)cc1` the figure was -8.2%.
With `Cc1ccc2nsnc2c1NC(=O)c1ccc(-c2cccc([N+](=O)[O-])c2)o1`, the displacement turned out to be 105%.
With `O=C1CCNc2c(Cl)cc(Cl)cc21` the figure was 88.6%; with `COc1ccccc1-n1cnc2cc(NC(C)=O)ccc21`, 14.7%; with `CCOC(=O)C1=C(C)N=c2s/c(=C\c3ccc4c(c3)OCO4)c(=O)n2C1c1ccc(C)cc1` (stereo unspecified), -7.1%.

Source of the values: PubChem BioAssay AID1240 (Sanford-Burnham Center for Chemical Genomics, 2008).
